About 83,000 compounds went through this panel and 20% of them were active in at least one assay; those are over-represented in the sample as a whole.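 Each cell line was grown in a 96-well plate and treated with one concentration of compound for 48 hours. Values below 10 were considered active.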 The source made the active and inactive calls.
How the values were obtained:
Experiment in all cases: NCI-60 one-dose screen, 48 h (100 = growth as untreated, 0 = no growth, -100 = all killed)
Conditions in all cases: 10 µM unless noted
SK-MEL-2 melanoma = system: SK-MEL-2 melanoma
EKVX NSCLC = system: EKVX NSCLC
SN12C renal = system: SN12C renal
UO-31 renal = system: UO-31 renal
TK-10 renal = system: TK-10 renal
ACHN renal = system: ACHN renal
CAKI-1 renal = system: CAKI-1 renal
A498 renal = system: A498 renal
CCRF-CEM leukemia = system: CCRF-CEM leukemia
MOLT-4 leukemia = system: MOLT-4 leukemia
SR leukemia = system: SR leukemia
RPMI-8226 leukemia = system: RPMI-8226 leukemia
OVCAR-8 ovarian = system: OVCAR-8 ovarian
OVCAR-5 ovarian = system: OVCAR-5 ovarian
OVCAR-4 ovarian = system: OVCAR-4 ovarian
SK-OV-3 ovarian = system: SK-OV-3 ovarian
IGROV1 ovarian = system: IGROV1 ovarian
OVCAR-3 ovarian = system: OVCAR-3 ovarian
HS 578T breast = system: HS 578T breast
NCI/ADR-RES ovarian = system: NCI/ADR-RES ovarian

Measured: growth

Cn1cc(-c2cc3nc(-c4cn(C)c5ncc(Br)cc45)cc(N)n3n2)c2ccccc21
active: SK-MEL-2 melanoma -73.6% | EKVX NSCLC -44.2% | SN12C renal -82.2% | UO-31 renal -36.3% | TK-10 renal -32.8% | ACHN renal -45.9% | CAKI-1 renal 1.08% | A498 renal -24.3% | CCRF-CEM leukemia -23.9% | MOLT-4 leukemia -42% | SR leukemia -20.7% | RPMI-8226 leukemia -2.62% | OVCAR-8 ovarian -10.9% | OVCAR-5 ovarian -49.5% | SK-OV-3 ovarian -24% | IGROV1 ovarian -23.8% | OVCAR-3 ovarian -18.5% | HS 578T breast -19.7% | NCI/ADR-RES ovarian -23.5%
inactive: OVCAR-4 ovarian 20%

CCCn1cc(-c2nc(Nc3ccc(C(=O)NCCCCNc4cccc5c4C(=O)N(C4CCC(=O)NC4=O)C5=O)cc3)nc3[nH]ccc23)cn1 (stereo not given)
inactive: SK-MEL-2 melanoma 10.4% | EKVX NSCLC 54.4% | SN12C renal 12.3% | UO-31 renal 73.9% | TK-10 renal 59.1% | ACHN renal 75.7% | CAKI-1 renal 27.3% | SR leukemia 25.1% | RPMI-8226 leukemia 17.5% | OVCAR-5 ovarian 54.2% | SK-OV-3 ovarian 24.8% | OVCAR-3 ovarian 36.3% | NCI/ADR-RES ovarian 95.6%
active: A498 renal -2.58% | CCRF-CEM leukemia -15.1% | MOLT-4 leukemia -37.9% | OVCAR-8 ovarian 6.6% | OVCAR-4 ovarian 9.82% | IGROV1 ovarian 7.36% | HS 578T breast 6.24%

CC(=O)OCC1OC(OC2C(COC(C)=O)OC(n3cc(COc4ccc5ccc(=O)oc5c4)nn3)C(OC(C)=O)C2OC(C)=O)C(OC(C)=O)C(OC(C)=O)C1OC(C)=O (stereo not given)
inactive: SK-MEL-2 melanoma 113% | EKVX NSCLC 107% | SN12C renal 98.3% | UO-31 renal 74.7% | TK-10 renal 108% | ACHN renal 102% | CAKI-1 renal 88.1% | A498 renal 116% | CCRF-CEM leukemia 100% | MOLT-4 leukemia 97% | SR leukemia 98.1% | RPMI-8226 leukemia 97.3% | OVCAR-8 ovarian 106% | OVCAR-5 ovarian 112% | OVCAR-4 ovarian 115% | SK-OV-3 ovarian 109% | IGROV1 ovarian 111% | OVCAR-3 ovarian 113% | HS 578T breast 89.2% | NCI/ADR-RES ovarian 99.9%

Cc1ccc(NCC(=O)Cn2cc(COc3ccc(C=Nc4cnc5ccccc5c4)cc3)nn2)cc1
inactive: SK-MEL-2 melanoma 136% | EKVX NSCLC 106% | SN12C renal 99.9% | UO-31 renal 90.1% | TK-10 renal 109% | ACHN renal 107% | CAKI-1 renal 97% | A498 renal 124% | CCRF-CEM leukemia 102% | MOLT-4 leukemia 108% | SR leukemia 103% | RPMI-8226 leukemia 110% | OVCAR-8 ovarian 103% | OVCAR-5 ovarian 107% | OVCAR-4 ovarian 113% | SK-OV-3 ovarian 98.4% | IGROV1 ovarian 112% | OVCAR-3 ovarian 139% | HS 578T breast 106% | NCI/ADR-RES ovarian 113%

COc1ccc2c(c1)c(-c1cc3nc(-c4cn(C)c5ncccc45)cc(N)n3n1)cn2C
active: SK-MEL-2 melanoma -71.9% | EKVX NSCLC -22.8% | SN12C renal -60.2% | UO-31 renal -62.1% | TK-10 renal -27.8% | ACHN renal -100% | CAKI-1 renal -35.9% | CCRF-CEM leukemia -22% | MOLT-4 leukemia -42.5% | SR leukemia -19.3% | RPMI-8226 leukemia -20.6% | OVCAR-8 ovarian -41.5% | OVCAR-5 ovarian -7.9% | OVCAR-4 ovarian -5.11% | SK-OV-3 ovarian -57% | IGROV1 ovarian -58.1% | OVCAR-3 ovarian -12.4% | HS 578T breast -26.8% | NCI/ADR-RES ovarian 9.49%
inactive: A498 renal 16.6%

O=C(c1ccccc1)c1ccc2nc(-c3cccc(Cl)c3)[nH]c2c1
inactive: SK-MEL-2 melanoma 106% | EKVX NSCLC 105% | SN12C renal 99.5% | UO-31 renal 95.4% | TK-10 renal 95.9% | ACHN renal 100% | CAKI-1 renal 106% | A498 renal 114% | CCRF-CEM leukemia 113% | MOLT-4 leukemia 103% | SR leukemia 117% | RPMI-8226 leukemia 114% | OVCAR-8 ovarian 103% | OVCAR-5 ovarian 107% | OVCAR-4 ovarian 114% | SK-OV-3 ovarian 99.9% | IGROV1 ovarian 113% | OVCAR-3 ovarian 116% | HS 578T breast 108% | NCI/ADR-RES ovarian 104%

CC1(C)CC[C@]2(C(=O)O)CC[C@]3(C)C(=CCC4[C@@]5(C)C[C@@H](O)[C@@H]6OC(c7ccccc7F)OC[C@@]6(C)C5CC[C@]43C)C2C1 (stereo not given in full)
inactive: EKVX NSCLC 13.8% | A498 renal 31% | CCRF-CEM leukemia 17% | RPMI-8226 leukemia 10% | OVCAR-8 ovarian 12% | OVCAR-5 ovarian 28.2% | OVCAR-4 ovarian 30.7% | SK-OV-3 ovarian 12.7% | IGROV1 ovarian 20% | HS 578T breast 21.6%
active: SK-MEL-2 melanoma -14.8% | SN12C renal 3.09% | UO-31 renal 4% | TK-10 renal 7.15% | ACHN renal 4.14% | CAKI-1 renal 9.12% | MOLT-4 leukemia 2.87% | SR leukemia 7.37% | OVCAR-3 ovarian -11% | NCI/ADR-RES ovarian 6.19%

CC(=O)/C=C/c1cccc2c1C(=O)NC(C)(c1cc3cc(Br)ccc3oc1=O)N2 (stereo not given)
active: SK-MEL-2 melanoma -0.79% | CCRF-CEM leukemia 0.825% | MOLT-4 leukemia -6.34% | SR leukemia -0.625% | RPMI-8226 leukemia 2.71%
inactive: EKVX NSCLC 34.3% | SN12C renal 12.7% | UO-31 renal 22% | TK-10 renal 58.6% | ACHN renal 22.7% | CAKI-1 renal 21.3% | A498 renal 104% | OVCAR-8 ovarian 24.9% | OVCAR-5 ovarian 30.8% | OVCAR-4 ovarian 27.2% | SK-OV-3 ovarian 52.6% | IGROV1 ovarian 25.3% | OVCAR-3 ovarian 28.1% | HS 578T breast 46.6% | NCI/ADR-RES ovarian 32.9%

CN1CCN(/C(=N\c2sc(-c3ccccc3)nc2-c2ccccc2)c2ccccc2)CC1
inactive: SK-MEL-2 melanoma 115% | EKVX NSCLC 81.3% | SN12C renal 82.7% | UO-31 renal 82.4% | TK-10 renal 105% | ACHN renal 95.3% | CAKI-1 renal 72.7% | A498 renal 122% | CCRF-CEM leukemia 57.3% | MOLT-4 leukemia 40.9% | SR leukemia 21.1% | RPMI-8226 leukemia 34.6% | OVCAR-8 ovarian 97.6% | OVCAR-5 ovarian 70% | OVCAR-4 ovarian 89.4% | SK-OV-3 ovarian 105% | IGROV1 ovarian 82.5% | OVCAR-3 ovarian 111% | HS 578T breast 88.7% | NCI/ADR-RES ovarian 90.4%

CCOC(=O)C1=C(N)N(c2ccccc2)C2=C(C(=O)CC(C)(C)C2)C1c1ccccc1Cl (stereo not given)
inactive: SK-MEL-2 melanoma 57.7% | EKVX NSCLC 74.6% | SN12C renal 75% | UO-31 renal 55.3% | TK-10 renal 100% | ACHN renal 69.2% | CAKI-1 renal 46.7% | A498 renal 99.4% | CCRF-CEM leukemia 48.4% | MOLT-4 leukemia 25.8% | SR leukemia 32.5% | RPMI-8226 leukemia 22.5% | OVCAR-8 ovarian 83.6% | OVCAR-5 ovarian 86.8% | OVCAR-4 ovarian 74.6% | SK-OV-3 ovarian 90.1% | IGROV1 ovarian 92% | OVCAR-3 ovarian 62.7% | HS 578T breast 93.4% | NCI/ADR-RES ovarian 74%

Cn1cc(NC(=O)c2cc(NC(=O)c3ccc(/C=C/c4ccccc4)cc3)cn2C)cc1C(=O)NCCCN1CCOCC1
active: CCRF-CEM leukemia -8.72% | MOLT-4 leukemia -23.6% | SR leukemia -22.3% | RPMI-8226 leukemia -47.7%
inactive: SK-MEL-2 melanoma 99.6% | EKVX NSCLC 89.6% | SN12C renal 43.4% | UO-31 renal 61.6% | TK-10 renal 87.9% | ACHN renal 70.7% | CAKI-1 renal 55.6% | A498 renal 90.6% | OVCAR-8 ovarian 15.4% | OVCAR-5 ovarian 93.9% | OVCAR-4 ovarian 63% | SK-OV-3 ovarian 98.4% | IGROV1 ovarian 58.3% | OVCAR-3 ovarian 24.5% | HS 578T breast 64.6% | NCI/ADR-RES ovarian 90.2%

COc1ccc2oc(=O)c(C3(C)NC(=O)c4c(/C=C/C(=O)OC(C)(C)C)cccc4N3)cc2c1 (stereo not given)
inactive: EKVX NSCLC 37.1% | SN12C renal 40.6% | UO-31 renal 25% | TK-10 renal 56.7% | ACHN renal 28.6% | CAKI-1 renal 39.9% | A498 renal 57.8% | CCRF-CEM leukemia 32.1% | MOLT-4 leukemia 18.1% | SR leukemia 26.2% | RPMI-8226 leukemia 28.5% | OVCAR-8 ovarian 37.9% | OVCAR-5 ovarian 60.9% | OVCAR-4 ovarian 41.5% | SK-OV-3 ovarian 51.2% | IGROV1 ovarian 41.6% | OVCAR-3 ovarian 55.4% | HS 578T breast 60% | NCI/ADR-RES ovarian 36.6%
active: SK-MEL-2 melanoma 7.6%

COc1ccc(-c2ccc(SCC(=O)NCCc3ccc(S(N)(=O)=O)cc3)nn2)cc1
inactive: SK-MEL-2 melanoma 79.8% | EKVX NSCLC 93.9% | SN12C renal 87.3% | UO-31 renal 76.8% | TK-10 renal 87.9% | ACHN renal 89.3% | CAKI-1 renal 90.6% | A498 renal 123% | CCRF-CEM leukemia 66% | MOLT-4 leukemia 68.2% | SR leukemia 63.9% | RPMI-8226 leukemia 49.6% | OVCAR-8 ovarian 88.8% | OVCAR-5 ovarian 102% | OVCAR-4 ovarian 77.2% | SK-OV-3 ovarian 71.1% | IGROV1 ovarian 82% | OVCAR-3 ovarian 121% | HS 578T breast 89.8% | NCI/ADR-RES ovarian 100%

Cn1cc(-c2nc(N)nnc2-c2c[nH]c3ccc(Br)cc23)c2cccnc21
inactive: SK-MEL-2 melanoma 30.5% | EKVX NSCLC 67.4% | SN12C renal 49.8% | UO-31 renal 48.9% | TK-10 renal 90.4% | ACHN renal 50.6% | CAKI-1 renal 47.9% | A498 renal 131% | CCRF-CEM leukemia 36.1% | MOLT-4 leukemia 27.5% | SR leukemia 29.1% | RPMI-8226 leukemia 45% | OVCAR-8 ovarian 47.9% | OVCAR-5 ovarian 80.3% | OVCAR-4 ovarian 71.1% | SK-OV-3 ovarian 61.8% | IGROV1 ovarian 46.2% | OVCAR-3 ovarian 29.2% | HS 578T breast 33.9% | NCI/ADR-RES ovarian 78.7%

From PubChem BioAssay (NCI)
